# Measured values from PubChem BioAssay (EPA / NIEHS).
# Active and inactive are the calls of the source. The calls were made as follows: active = hit-call score of the fitted dose curve at least 0.9, where 1 is the maximum; inactive = score below 0.9.
# Assay: ATG_FoxO_CIS: Attagene CIS-FACTORIAL HepG2 Assay for human Forkhead box O (FoxO) (AID 2282943)
# Details: HepG2 Attagene cis-reporter, FoxO element, mRNA; actives raise or lower the signal
# Experimental: ATG_CIS is a cell-based, multiplexed-readout assay that uses HepG2, a human liver cell line, with measurements taken at 24 hours after chemical dosing in a 24-well plate.ATG_FoxO_CIS is one of 52 assay component(s) measured or calculated from the ATG_CIS assay. It is designed to make measurements of mRNA induction, a form of inducible reporter, as detected with fluorescence intensity signals by Reverse transcription polymerase chain reaction (RT-PCR) and Capillary electrophoresis technology.Data from the assay component ATG_FoxO_CIS was analyzed into 1 assay endpoint. This assay endpoint, ATG_FoxO_CIS, was analyzed with bidirectional fitting relative to DMSO as the negative control and baseline of activity. Using a type of inducible reporter, measures of mRNA for gain or loss-of-signal activity can be used to understand the reporter gene at the transcription factor-level as they relate to the gene FOXO1 and FOXO3. Furthermore, this assay endpoint can be referred to as a primary readout, because this assay has produced multiple assay endpoints where this one serves a reporter gene function. To generalize the intended target to other relatable targets, this assay endpoint is annotated to the dna binding intended target family, where the subfamily is forkhead box protein.
# Human liver HepG2 cells are transiently transfected with multiple reporter transcription units (MRTUs) in 6-well plates using FuGene 6 reagent (Roche; 3 ml FuGene/1 mg DNA). The MRTU constructs are regulated by a cis-regulating element (promoter). […] A major difference between the CIS and TRANS system is that in CIS activities of endogenous TFs are measured, whereas the TRANS assay evaluates changes in activities of exogenous, chimeric NR-Gal4 proteins. […] At the end of 24 hour incubation, total RNA was isolated using TriZol reagent (Invitrogen). The isolated RNA is then reverse-transcribed using oligo(dT) primer and Mo-MLV reverse transcriptase (Invitrogen) with DNAse I (Ambion) treatment for 30 min. The one-tenth of the produced cDNA was amplified by PCR using Taq DNA polymerase (Invitrogen) and two reporter sequence-specific primers. The PCR products were fluorescently labeled by primer extension with 6-arboxyfluorescein (6-FAM) 5'-labeled reporter sequence-specific primer (2 min at 95 C, 20 s at 68 C and 10 min at 72 C) and these products were digested with 5U of HpaI (New England Biolabs) for 2h at 37 C. The fragments were purified using Qiaquick PCR columns (Qiagen), analyzed on an ABI 3130xL genetic analyzer (Applied Biosystems) with peak positions identified by using a set of X-rhodamine (ROX)-labeled MapMarker1000 molecular weight standards (BioVentures). The raw capillary electrophoresis data was processed using Attagraph software (Attagene).
SMILES,outcome,AC50
[F][Sn]([c]1ccccc1)([c]1ccccc1)[c]1ccccc1,inactive,–
C[As+](C)(C)CC(=O)[O-],inactive,–
CCOP(=O)(OCC)OC(=CCl)c1ccc(Cl)cc1Cl,inactive,–
Clc1ccc(C(Cl)(Cl)Cl)cn1,inactive,–
Cc1ccc2nc3sc(=O)sc3nc2c1,–,6.07 µM (active)
CCOC(=O)c1ccccc1S(=O)(=O)NC(=O)Nc1nc(Cl)cc(OC)n1,inactive,–
C=CCCl,inactive,–
CC(C)[N+](=O)[O-],inactive,–
C[CH2][Hg][S]c1ccccc1C(=O)O,–,2.29 µM (active)
FC(F)OCC(F)(F)C(F)(F)F,inactive,–
CC(c1ccccc1)(c1ccc(O)cc1)c1ccc(O)cc1,inactive,–
Cc1cc(-c2cc(C)c(N)c(C)c2)cc(C)c1N,inactive,–
C=C(C)[C@@H]1CC=C(C=O)CC1,inactive,–
COCCl,inactive,–
Cc1cccc(C)c1NC(=O)CN1CCCC1=O,inactive,–
Clc1cnc(Oc2ccc(Oc3ncc(Cl)cc3Cl)cc2)c(Cl)c1,inactive,–
Brc1c(Br)c(Br)c(Oc2c(Br)c(Br)c(Br)c(Br)c2Br)c(Br)c1Br,inactive,–
O=C(Nc1ccc(Br)cc1)c1cc(Br)cc(Br)c1O,inactive,–
[Cl][Sn]([c]1ccccc1)([c]1ccccc1)[c]1ccccc1,–,0.308 µM (active)
O=c1[nH]c(=O)n(Cl)c(=O)n1Cl,inactive,–

SMILES,outcome,AC50
CN(C)C(=S)S,inactive,–
Oc1c(Br)cc(Br)cc1Br,inactive,–
CC(C)O.CC(C)O.OCCN(CCO)CCO.OCCN(CCO)CCO.[Ti],inactive,–
O=[N+]([O-])c1cc([As](=O)(O)O)ccc1O,inactive,–
O=C=Nc1ccc(Cl)cc1,–,162 µM (active)
BrCCCCBr,inactive,–
OCCCCO,inactive,–
CCCCOP(=O)(CCCC)OCCCC,inactive,–
CCCSP(=S)(OCC)Oc1ccc(Cl)cc1Cl (stereo not given),inactive,–
Cc1ccccc1OP(=O)(Oc1ccccc1C)Oc1ccccc1C,inactive,–
CCN(CC)C(=O)C(Cl)=C(C)OP(=O)(OC)OC,inactive,–
c1ccc2c(c1)Oc1ccccc1O2,inactive,–
CCCCOC(=O)COC(=O)c1ccccc1C(=O)OCCCC,inactive,–
CCCCCCCCCCCCN(C)C,–,58.7 µM (active)
Cc1cc(Cl)ccc1OC(C)C(=O)O (stereo not given),inactive,–
NNCCO,inactive,–
CC(C)=CC1C(C(=O)OCc2cccc(Oc3ccccc3)c2)C1(C)C (stereo not given),inactive,–
O=NN1CCCCCC1,inactive,–
N#Cc1ccncc1,inactive,–
O=[N+]([O-])c1cccc2ccccc12,inactive,–
